Source: PubChem (National Center for Advancing Translational Sciences (NCATS))
HEK cytotox – Cytotoxic Profiling in HEK 293 Cell Line of Diverse Libraries Using Quantitative High-Throughput Screening | HEK 293 viability, ATP luminescence (CellTiter-Glo), 48-72 h | Potency, µM (doses to about 115 µM), for inactives: at the top dose activity change, negative = cytotoxicity, usual class: inhibitors | 6.6% of 94,000 active; note: nearly all actives have a fitted effect of over 60% in size
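250 HEK 293 cells/well; compound by pintool; incubated 48 or 72 hr at 37 degree Celsius; CellTiter-Glo added, 10 min RT, luminescence imaged.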
Luciferase inh – Firefly luciferase inhibition profiling of diverse chemical library using quantitative high-throughput screening. Luciferin 4-monooxygenase (Photinus pyralis), P08659. purified P. pyralis luciferase, luminescence, biochemical. Potency, µM (series often up to 115 µM), usual class: inhibitors. 2.5% of 76,000 active. AID 1347043, 2019; note: nearly all actives have a fitted effect of over 65% in size
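Luminescence read by CCD imaging after purified firefly luciferase (10nM final) was added to substrate buffer holding 10uM D-luciferin and 10uM ATP, pH 7.5, pre-dosed with compound.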
NIH3T3 tox – Cytotoxic Profiling in NIH 3T3 Cell Line of Diverse Libraries Using Quantitative High-Throughput Screening | Potency, µM (titrated, usually from 96.7 µM), for inactives: at the highest dose activity change, negative = cytotoxicity, hits mostly inhibitors | AID 1345082, 2018 | NIH 3T3 viability, CellTiter-Glo ATP luminescence, 48-72 h | 4.3% of 94,000 active; note: nearly all actives have a fitted effect of over 55% in size
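ATP-dependent luminescence (CellTiter-Glo) served as the viability signal for NIH 3T3 cells treated with compound for 48 or 72 hr at 37 °C.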
hNpr1 antagonist – Natriuretic polypeptide receptor (hNpr1) antagonism - Primary qHTS; AID 1347048, 2019; 1.6% of 76,000 active; Atrial natriuretic peptide receptor 1 (Homo sapiens), P16066; HEK293 hNpr1 GloSensor cGMP, ANP-stimulated luminescence; Potency, µM (series often up to 46.3 µM), for the others: at the highest dose activity change, negative = inhibition, actives largely listed as inhibitors; calls by dose curve; note: nearly all actives have a fitted effect of over 60% in size
Target sequence (P16066 whole entry, looked up): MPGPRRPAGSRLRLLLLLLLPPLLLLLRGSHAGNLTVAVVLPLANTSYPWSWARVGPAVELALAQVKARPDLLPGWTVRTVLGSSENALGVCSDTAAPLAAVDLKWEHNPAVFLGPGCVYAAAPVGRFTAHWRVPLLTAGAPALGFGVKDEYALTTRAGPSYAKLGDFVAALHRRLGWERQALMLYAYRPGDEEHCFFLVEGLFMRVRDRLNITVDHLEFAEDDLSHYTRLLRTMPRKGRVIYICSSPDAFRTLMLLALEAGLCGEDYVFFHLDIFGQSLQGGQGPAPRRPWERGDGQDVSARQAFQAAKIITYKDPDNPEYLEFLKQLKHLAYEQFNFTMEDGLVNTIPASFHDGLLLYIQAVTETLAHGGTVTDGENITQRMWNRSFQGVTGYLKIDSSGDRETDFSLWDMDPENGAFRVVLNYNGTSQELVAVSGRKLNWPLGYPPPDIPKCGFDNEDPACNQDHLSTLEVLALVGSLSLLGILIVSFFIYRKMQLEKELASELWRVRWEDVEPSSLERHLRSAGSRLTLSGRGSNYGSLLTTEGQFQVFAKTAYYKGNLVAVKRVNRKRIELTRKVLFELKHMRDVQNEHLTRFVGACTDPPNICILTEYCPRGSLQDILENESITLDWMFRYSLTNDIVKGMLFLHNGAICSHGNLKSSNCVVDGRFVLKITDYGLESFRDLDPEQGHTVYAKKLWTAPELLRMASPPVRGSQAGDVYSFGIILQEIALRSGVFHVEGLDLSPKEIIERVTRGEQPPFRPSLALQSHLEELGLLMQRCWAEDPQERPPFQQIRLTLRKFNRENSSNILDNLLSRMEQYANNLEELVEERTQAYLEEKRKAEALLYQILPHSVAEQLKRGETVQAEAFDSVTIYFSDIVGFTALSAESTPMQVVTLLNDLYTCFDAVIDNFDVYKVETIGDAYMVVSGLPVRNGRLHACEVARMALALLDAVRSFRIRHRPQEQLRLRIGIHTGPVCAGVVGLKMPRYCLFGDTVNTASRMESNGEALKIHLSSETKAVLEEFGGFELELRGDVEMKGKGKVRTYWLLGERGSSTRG
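HEK293 cells stably expressing human Npr1 and cGMP GloSensor pGS-40F, loaded 2 h with 2% GloSensor reagent, given compound 30 min at room temperature. Luminescence read before and 20 min after 0.1 nM hNppA.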
Starred values were filed as active, the others as inactive; i = inactive; ? = inconclusive; . = no result given; ! = not confirmed by another sample; [ ] = another dose, or the depositor's remark. Only some compounds are listed: those with a hit (about 11% of all), similar ones and a draw of the others. Unless noted, calls come from the whole dose curve; as a rule, active = well fitted curve in the direction sought with a large enough effect; inconclusive = small, poorly fitted or top-dose-only effect, or another doubt; inactive = no such curve, though single readings can be large; an effect the other way counts as inactive or inconclusive. % is set by controls: 0 for no effect and ±100 for the full control effect; potency is the fitted concentration of half-maximal effect.

SMILES	HEK cytotox	Luciferase inh	NIH3T3 tox	hNpr1 antagonist
COc1cccc(-c2ccnc(-c3nnc(C)n3C3CCCCC3)c2)c1	70.8µM*	i	89.1µM*	-0.2%[70.6 µM]
C[S+](=O)([O-])c1cccc(-c2ccc3ncn(-c4ccc(F)cc4F)c(=O)c3n2)c1	?	i	?	0.1%[70.6 µM]
CN1CCN(Cc2cnn(-c3cccc(Cl)c3)c2)CC1CCO (centres undefined)	-26.3%	i	?	-1.9%
Cc1cc(C)c(CNC(=O)c2nc(-c3ccccc3C)cc3c2ccn3C(C)C)c(=O)[nH]1	22.4µM*	i	28.2µM*	?
CC(C)C[C@@H]1N[C@H](C(=O)NC2CCCC2)Cc2cn(Cc3nccn3C)c3cccc1c23	39.8µM*	i	89.1µM*	-1.3%[70.6 µM]
Cc1ccc(C)c(-c2ccc(C(=O)NCCCn3ccnc3C(C)C)cn2)c1	?	i	?	?
Cc1ccccc1C(=O)N1CCN(c2ccc3nnc(C4CC4)n3n2)CC1	-8.0%	.	-14.0%	.
Cn1ccc2c(C(=O)NCc3cccnc3)nc(-c3cccnc3)cc21	-25.5%[172 µM]	i	25.1µM*	-12.0%[70.6 µM]
O=C(NCCc1ccccc1)C1c2ccccc2C(=O)N(Cc2ccccc2)C12CCCC2 (centres undefined)	39.8µM*	i	31.6µM*	-11.6%
CN1CCCN(S(=O)(=O)c2ccc3c(c2)OCCO3)c2ccccc21	31.6µM*	i	?	-12.5%
COc1ccc(S(=O)(=O)N2CC(=O)N(CC3CC3)C3(CCCCC3)C2)cc1	?	.	35.5µM*	.
Cc1ncsc1C1N(C2CCN(C(=O)COc3ccccc3)CC2)C(=O)C12CCCC2 (centres undefined)	-1.3%	i	?	6.5%
O=C(NC1CCN(c2nccc(Nc3ccccc3F)n2)CC1)c1ccc(C(F)(F)F)cc1	25.1µM*	.	35.5µM*	.
CC(NC(=O)c1cccc2c1CCN2C(=O)Nc1ccc(F)cc1)c1ccccn1 (centres undefined)	?	0.794µM*	?	11.2µM*
Cc1cc(C(=O)NCc2ccncc2)c2c(C3CCNCC3)noc2n1	i	.	4.5%	.
COC(=O)CNC(=O)c1ccc(-c2ccc(OC)nn2)cc1	-3.4%[172 µM]	.	-13.7%[138 µM]	.
O=C(Nc1cccnc1)c1ccnc(-c2nnc3ccc(N4CCOCC4)nn23)c1	-9.5%[172 µM]	i	100µM*	9.1%[70.6 µM]
COc1cccc(C(=O)N2CCC(C(=O)N3CCC4(CC3)CC(=O)Nc3ccccc3O4)CC2)c1	?	.	-8.7%	.
COC1CCN(C(=O)c2ccnc(-c3nnc4ccc(N(C)C)nn34)c2)CC1	-5.5%[172 µM]	i	44.7µM*	6.2%[70.6 µM]
CC(C)CN(C1CCN(C)CC1)C1CN(C(=O)COCc2ccccc2)C1	-5.0%	.	?	.
CCN(CCn1cccn1)C(=O)c1ccc2nc(-c3ccc(F)cc3)cn2c1	?	i	0.8%	0.6%
CN(Cc1ccc(-c2ccccc2)cc1)Cc1cccnc1	?	50.1µM*	?	8.91µM*
COc1ccc(CN(C(=O)c2ccco2)c2ccc(CC(=O)NCc3ccc(F)cc3)cc2)cc1	?	i	20µM*	-16.7%
Fc1ccc(-c2cnc3n[nH]c(-c4ccccc4)c3n2)cc1	?	i	28.2µM*	-2.3%[70.6 µM]
O=C1[C@H]2CN(Cc3ccc(F)c(Cl)c3)C[C@H]2C(=O)N1Cc1ccc2c(c1)OCO2	35.5µM*	i	?	-18.4%
SMILES	HEK cytotox	Luciferase inh	NIH3T3 tox	hNpr1 antagonist
CC1(c2ccccc2)N(Cc2ccccc2C#N)C(=O)OC12CCN(C(=O)CCc1cccnc1)CC2 (centres undefined)	2.0%	i	?	-0.1%
CCn1ccc(C(=O)N2c3ccccc3CC2c2nc(C(C)C)no2)n1 (centres undefined)	?	39.8µM*	-15.9%	-11.5%
COc1ccc(-c2ccc3ncc(Nc4ccc(CN5CCN(C)CC5)cc4)n3n2)cn1	?	i	?	5.7%[70.6 µM]
CCN1C(=O)C2CC3(CCN(Cc4cccc(OC)c4)CC3)CN2C1=O (centres undefined)	?	.	-11.6%	.
CC(=O)c1cccc(NC(=O)Cn2c(-c3ccccc3)nc(C)cc2=O)c1	?	i	-11.9%	-2.4%
CC(=O)NCCNC(=O)[C@@H]1Cc2cn(Cc3c(C)noc3C)c3cccc(c23)[C@H](CC(C)C)N1	?	i	-16.2%	-2.0%
